# Laboratory results as given in PubChem BioAssay.
# Results filed as inconclusive are left out. Calls of active or inactive are those of the source.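 Rule for the calls, unless noted: active = normalized viability below 100% at a tested concentration; inactive = the rest.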
# Assays:
# [1] = viability loss in pontine glioma line – cell-based, SU-DIPG-XVII, MIPE5.0, CellTiter-Glo, qHTS, dose response (AID 1347060; cut-off not given, nearly all actives have AC50 up to about 26 µM;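 note: cells exposed to compound for 48 hours before viability readout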); settings: CellTiter-Glo ATP luminescence
# [2] = viability loss in pontine glioma line – cell-based, JHH-DIPG-1, MIPE4.0, CellTiter-Glo, qHTS, dose response (AID 1347062; cut-off not given, nearly all actives have AC50 up to about 27 µM;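 for AC50: cells exposed to compound for two days before readout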); settings: JHH-DIPG-1 viability, CellTiter-Glo ATP luminescence
# [3] = viability loss in pontine glioma line – cell-based, SU-DIPG-IV, MIPE4.0, CellTiter-Glo, qHTS, dose response (AID 1347063; cut-off not given, nearly all actives have AC50 up to about 30 µM;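 note: compound exposure lasted 48 hours before the viability readout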); settings: CellTiter-Glo ATP luminescence
# [4] = viability loss in pontine glioma line – cell-based, SU-DIPG-XXV, MIPE5.0, CellTiter-Glo, qHTS, dose response (AID 1347065; cut-off not given, nearly all actives have AC50 up to about 26 µM;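 note: cells exposed to compound for 48 hours before ATP readout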); settings: CellTiter-Glo ATP luminescence
# [5] = JHH-DIPG-1 glioma cell viability, MIPE5.0 library, CellTiter-Glo luminescence, qHTS (AID 1347067; cut-off not given, nearly all actives have AC50 up to about 26 µM;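 note: cells exposed to compound for 48 hours before readout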); settings: JHH-DIPG-1 glioma viability, CellTiter-Glo ATP luminescence
# [6] = growth inhibition of DIPG cells – cell-based, MIPE5.0 library, qHTS (AID 1347068; cut-off not given, nearly all actives have IC50 up to about 30 µM;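 note: cells exposed to compound for 48 hours before viability readout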); settings: SU-DIPG-XXV viability
# [7] = viability loss with induced miR-34 in A549 – imaging, A549 dox-inducible miR-34, nuclei and caspase counts, primary screen (AID 1347080;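 active = compounds whose cell count with miR-34 switched on is under 0.7 times the count with it off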); settings: A549 miR-34 inducible, Hoechst nuclei count, 48 h
# [8] = compounds altering HSF1 focus formation in cells – imaging, Selleck Cancer Library (AID 1347162; in the data active = plate-normalised HSF1 focus index below about 0.46); settings: human cells, HSF1 nuclear foci imaging, at 10 µM; SSMD: measured here: HSF1 foci SSMD mean; cell count: measured here: cell number; plate-normalised HSF1 focus index: stronger effect = lower value
# [9] = MELAS cybrid and Rieske KO viability enhancers – cell-based, MELAS cybrids, Rieske KO mouse fibroblasts, CellTiter-Glo, primary screen (AID 1508586;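 active = mean z-score across replicates of 1.96 or higher in either the MELAS or the Rieske mutant cell line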;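 note: z relative to plate mean and SD of compound and empty wells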); settings: low glucose
# [10] = drug combination growth inhibition, ovarian cancer – cell-based, oncology-focused library, rucaparib conditional, profiling panel (AID 1508598); settings: patient-derived ovarian cancer cells, CellTiter-Glo viability, 144 h, stronger effect = lower value
# [11] = growth inhibition of DIPG cells – cell-based, MIPE4.0 library, CellTiter-Glo luminescence, qHTS (AID 1347066; cut-off not given, nearly all actives have AC50 up to about 30 µM;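 note: cells exposed to compound for 48 hours before readout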); settings: SU-DIPG-VI viability, CellTiter-Glo ATP luminescence
# [12] = stronger effect = lower value, cell number ratio, induced over uninduced
# [13] = measured here: relative caspase fold change +Dox/-Dox
# [14] = measured here: total cells with miR-34 induction, stronger effect = lower value
# [15] = measured here: total cells without miR-34 induction
# [16] = MELAS cybrid survival, CellTiter-Glo 48 h, stronger effect = higher value
# [17] = Rieske KO mouse fibroblast survival, CellTiter-Glo 72 h
compound,measurement,setting,value
O=C1NC(=O)C(c2cnc3ccccn23)=C1c1cn2c3c(cccc13)CN(C(=O)N1CCOCC1)CC2,AC50,[1],1.05 µM (active)
same,outcome,[2],inactive
same,AC50,[3],0.00833 µM (active)
same,AC50,[4],11.8 µM (active)
same,AC50,[5],18.6 µM (active)
same,IC50,[6],18.6 µM (active)
COc1cc2c(NC3CCN(C(C)C)CC3)nc(C3CCCCC3)nc2cc1OCCCN1CCCC1,AC50,[1],23.5 µM (active)
same,AC50,[2],8.33 µM (active)
same,AC50,[3],18.7 µM (active)
same,AC50,[4],20.9 µM (active)
same,IC50,[6],23.5 µM (active)
C=CCn1c(=O)c2cnc(Nc3ccc(N4CCN(C)CC4)cc3)nc2n1-c1cccc(C(C)(C)O)n1,AC50,[1],4.17 µM (active)
same,AC50,[2],0.418 µM (active)
same,AC50,[3],11.8 µM (active)
same,AC50,[4],1.05 µM (active)
same,fold change,[7]; [12],1.27 (inactive)
same,fold change,[7]; [13],0.673
same,cell count,[7]; [14],1400
same,cell count,[7]; [15],1100
same,SSMD,[8],1.04
same,cell count,[8],6680
same,plate-normalised HSF1 focus index,[8],1.07 (inactive)
same,z-score,[9]; [16],0.245 (inactive)
same,z-score,[9]; [17],1.66
same,viability,"[10]; at 0.000305 µM, OCI-C5x cells, with rucaparib 10 µM, 100% = cells with rucaparib alone",126% (inactive)
same,viability,"[10]; at 0.000305 µM, OCI-C5x cells, without rucaparib",107% (inactive)
same,viability,"[10]; at 0.000305 µM, OCI-P5x cells, with rucaparib 20 µM, 100% = cells with rucaparib alone",88.3% (active)
same,viability,"[10]; at 0.000305 µM, OCI-P5x cells, without rucaparib",91.1% (active)
same,viability,"[10]; at 0.00122 µM, OCI-C5x cells, with rucaparib 10 µM, 100% = cells with rucaparib alone",122% (inactive)
same,viability,"[10]; at 0.00122 µM, OCI-C5x cells, without rucaparib",109% (inactive)
same,viability,"[10]; at 0.00122 µM, OCI-P5x cells, with rucaparib 20 µM, 100% = cells with rucaparib alone",102% (inactive)
same,viability,"[10]; at 0.00122 µM, OCI-P5x cells, without rucaparib",98.1% (active)
same,viability,"[10]; at 0.00488 µM, OCI-C5x cells, with rucaparib 10 µM, 100% = cells with rucaparib alone",121% (inactive)
same,viability,"[10]; at 0.00488 µM, OCI-C5x cells, without rucaparib",107% (inactive)
same,viability,"[10]; at 0.00488 µM, OCI-P5x cells, with rucaparib 20 µM, 100% = cells with rucaparib alone",102% (inactive)
same,viability,"[10]; at 0.00488 µM, OCI-P5x cells, without rucaparib",98.9% (active)
same,viability,"[10]; at 0.0195 µM, OCI-C5x cells, with rucaparib 10 µM, 100% = cells with rucaparib alone",120% (inactive)
same,viability,"[10]; at 0.0195 µM, OCI-C5x cells, without rucaparib",102% (inactive)
same,viability,"[10]; at 0.0195 µM, OCI-P5x cells, with rucaparib 20 µM, 100% = cells with rucaparib alone",88.1% (active)
same,viability,"[10]; at 0.0195 µM, OCI-P5x cells, without rucaparib",97.6% (active)
same,viability,"[10]; at 0.0781 µM, OCI-C5x cells, with rucaparib 10 µM, 100% = cells with rucaparib alone",104% (inactive)
same,viability,"[10]; at 0.0781 µM, OCI-C5x cells, without rucaparib",96.7% (active)
same,viability,"[10]; at 0.0781 µM, OCI-P5x cells, with rucaparib 20 µM, 100% = cells with rucaparib alone",82.5% (active)
same,viability,"[10]; at 0.0781 µM, OCI-P5x cells, without rucaparib",92.8% (active)
same,viability,"[10]; at 0.313 µM, OCI-C5x cells, with rucaparib 10 µM, 100% = cells with rucaparib alone",69.6% (active)
same,viability,"[10]; at 0.313 µM, OCI-C5x cells, without rucaparib",55.3% (active)
same,viability,"[10]; at 0.313 µM, OCI-P5x cells, with rucaparib 20 µM, 100% = cells with rucaparib alone",65.5% (active)
same,viability,"[10]; at 0.313 µM, OCI-P5x cells, without rucaparib",59.9% (active)
same,viability,"[10]; at 1.25 µM, OCI-C5x cells, with rucaparib 10 µM, 100% = cells with rucaparib alone",54.7% (active)
same,viability,"[10]; at 1.25 µM, OCI-C5x cells, without rucaparib",40.2% (active)
same,viability,"[10]; at 1.25 µM, OCI-P5x cells, with rucaparib 20 µM, 100% = cells with rucaparib alone",45.8% (active)
same,viability,"[10]; at 1.25 µM, OCI-P5x cells, without rucaparib",23.7% (active)
same,viability,"[10]; at 5 µM, OCI-C5x cells, with rucaparib 10 µM, 100% = cells with rucaparib alone",35.9% (active)
same,viability,"[10]; at 5 µM, OCI-C5x cells, without rucaparib",25.1% (active)
same,viability,"[10]; at 5 µM, OCI-P5x cells, with rucaparib 20 µM, 100% = cells with rucaparib alone",14.5% (active)
same,viability,"[10]; at 5 µM, OCI-P5x cells, without rucaparib",7.98% (active)
NC(=O)N1CCC(CC(=O)N2CCC([C@H]3c4ncc(Br)cc4CCc4cc(Cl)cc(Br)c43)CC2)CC1,AC50,[1],18.6 µM (active)
same,AC50,[2],23.5 µM (active)
same,AC50,[3],18.7 µM (active)
same,AC50,[4],16.6 µM (active)
same,AC50,[11],16.6 µM (active)
same,AC50,[5],23.5 µM (active)
CC(C)(C)c1cc(C(C)(C)C)c(NC(=O)c2c[nH]c3ccccc3c2=O)cc1O,AC50,[1],11.8 µM (active)
same,outcome,[2],inactive
same,outcome,[3],inactive
same,AC50,[4],10.5 µM (active)
same,outcome,[11],inactive
same,AC50,[5],14.8 µM (active)
same,IC50,[6],16.6 µM (active)
same,fold change,[7]; [12],0.893 (inactive)
same,fold change,[7]; [13],1.04
same,cell count,[7]; [14],5220
same,cell count,[7]; [15],5840
same,z-score,[9]; [16],-0.385 (inactive)
same,z-score,[9]; [17],0.598
